Results reported in PubChem BioAssay (NCI).
This is part of a sample that, as a whole, favours compounds with a hit. Of some 83,000 tested, about 20% had one in any assay.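 Plates (96-well) were seeded with cells, treated with compound at one concentration, and incubated for 48 hours before percent growth was determined.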 Values without a mark were called inactive. Calls of active or inactive are those of the source. How the source made its calls: active means growth percent below 10; inactive means the rest.

System: IGROV1 ovarian
Experiment: NCI-60 one-dose screen, 48 h (100 = growth as untreated, 0 = no growth, -100 = all killed)
Details: 10 µM unless noted

| SMILES | growth |
| --- | --- |
| O=c1oc2ccccc2cc1-c1nn(-c2ccccc2)cc1/C=N/Nc1nc(-c2ccccc2)c(N=Nc2ccccc2)s1 | 81.7% |
| COc1cc(/C=C2\CN(S(=O)(=O)c3ccc(C)cc3)C/C(=C\c3cc(CN4CCCC4)c(O)c(OC)c3)C2=O)cc(CN2CCCC2)c1O | -20.1% (active) |
| Nc1ccc(Cl)c2c(=O)c3ccccc3[nH]c12 | 94.7% |
| COC(=O)c1sc(-c2ccc(C)cc2)cc1O | 100% |
| CCOC(=O)CSc1nc2sc3c(c2c(=O)n1-c1ccccc1)CCCCC3 | 106% |
| O=C1NCCS(=O)(=O)/C1=C\C=C\c1cccc(C(F)(F)F)c1 | 35.5% |
| COc1cc(/C=C2\C(=O)N(CCOc3cc(O)c4c(=O)cc(-c5ccccc5)oc4c3)c3ccccc32)cc(OC)c1O | 74.4% |
| CNC1=C([N+](=O)[O-])C(c2ccc(OC)cc2)C(C#N)=C(c2ccc[nH]2)O1 (stereo not drawn) | 104% |
| COc1cccc2cc(N(C)c3ncnc4ccccc34)ccc12 | 14.4% |
| Cc1[nH]c(C(=O)Nc2ccc(C(N)=O)cc2OC(C)C)c(Cl)c1Cl | 95.1% |
| Nc1nc(N)c2c(n1)NC(c1cccc(Nc3ccnc4cc(C(F)(F)F)ccc34)c1)CC(c1ccc(Cl)cc1)=N2 (stereo not drawn) | 52.9% |
| COC1=C(OC)C(=O)C(CCCCCCCCCCO)=C(C)C1=O | 57.7% |
| O=C1c2c(c3c4cccnc4[nH]c3c3ccc4ccccc4c23)C(=O)N1O | 38% |
| CCN1CCN(C(=O)[C@]23CC[C@@H](C)[C@H](C)[C@@H]2C2=CC[C@@H]4[C@@]5(C)C/C(=C/c6ccncc6)C(=O)C(C)(C)[C@@H]5CC[C@@]4(C)[C@]2(C)CC3)CC1 | 29.8% |
| C=CC(=O)Nc1ccc2ncnc(Nc3cccc(NS(=O)(=O)CCC)c3Cl)c2c1 | 18.5% |
| COc1ccccc1/C=C/C1=C(C)CCC(c2ccccc2OC)C1C (stereo not drawn) | -48.7% (active) |
| CN(C)CCOc1nc2c3cc([N+](=O)[O-])ccc3nn2c2ccccc12 | 29.8% |
| COc1ccc(-c2nc(SCCC(C)C)nc(N/N=C(/C)c3ccc(N)cc3)c2C#N)cc1 | 79% |
| O=C(c1ccccc1)[C@@H](c1ccccc1)[C@]1(O)C(=O)Nc2ccccc21 | 98.4% |
| CCOC(=O)C1=C(c2ccccc2)N=C2SC=C(c3cccc([N+](=O)[O-])c3)N2C1c1ccc(O)cc1 (stereo not drawn) | 95.5% |
| Cn1nc(-c2ccc(Cl)cc2)nc2c(=O)n(C)c(=O)nc1-2 | 7.78% (active) |
| COC1CC(O)C2=C(CC3C(/C(C)=C\CC=C(C)C)CCC3(C)O2)C1=O (stereo not drawn) | 110% |
| COc1cc(C(=O)/C=C/c2c(-c3cccs3)nc3sc(C)cn23)cc(OC)c1OC | 9.6% (active) |
| CSc1nc(N)c2c(n1)NC(c1ccccc1)C1CCc3ccccc3C1=N2 (stereo not drawn) | 40.4% |
| COC(=O)c1c(C)nc(C)c2c1C(=O)C(Br)=C(NCCCCO)C2=O | 52.9% |
| COc1ccc(S(=O)(=O)Oc2ccc(-c3sc4cc(OS(=O)(=O)c5ccc(OC)cc5)ccc4c3C(=O)c3ccc(OCCN4CCCCC4)cc3)cc2)cc1 | 99.3% |
| C=C(c1ccc(C(=O)O)c(F)c1)c1cc2c(cc1C)C(C)(C)C=CC2(C)C | 90.4% |
| COc1cc(C2=Nc3c(N)nc(N)nc3NC(c3cccc(Nc4ccnc5cc(C(F)(F)F)ccc45)c3)C2)cc(OC)c1OC (stereo not drawn) | 65.6% |
